Source: the supplement of paper PMC11001985

Compound: C#CCNC(=O)CCSSCCC(=O)NCCc1ccc(C=O)c(C=O)c1
Assay: lysine labeling ratio R10:1 (500 µM / 50 µM probe), SILAC-ABPP in living cells; higher = lower intrinsic lysine reactivity toward the probe, active = 2 or less
Conditions: HeLa; probe concentrations 500 vs 50 µM
Method in brief: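 Living SILAC light and heavy HeLa cells in PBS at room temperature were treated with an alkyne-tagged, disulfide-linked lysine probe at 50 µM or 500 µM, with forward and reverse label swaps. The mixed lysates were clicked to biotin-azide, digested with trypsin, captured on neutravidin, released with DTT, alkylated and run by LC-MS/MS on a TIMS-TOF Pro. R for each lysine is the filtered median high-probe/low-probe MS1 peptide ratio, taken again as the median over forward and reverse replicates. Any value above 20 is set to 20.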

UniProt Q15149, sequence (Q15149 whole entry): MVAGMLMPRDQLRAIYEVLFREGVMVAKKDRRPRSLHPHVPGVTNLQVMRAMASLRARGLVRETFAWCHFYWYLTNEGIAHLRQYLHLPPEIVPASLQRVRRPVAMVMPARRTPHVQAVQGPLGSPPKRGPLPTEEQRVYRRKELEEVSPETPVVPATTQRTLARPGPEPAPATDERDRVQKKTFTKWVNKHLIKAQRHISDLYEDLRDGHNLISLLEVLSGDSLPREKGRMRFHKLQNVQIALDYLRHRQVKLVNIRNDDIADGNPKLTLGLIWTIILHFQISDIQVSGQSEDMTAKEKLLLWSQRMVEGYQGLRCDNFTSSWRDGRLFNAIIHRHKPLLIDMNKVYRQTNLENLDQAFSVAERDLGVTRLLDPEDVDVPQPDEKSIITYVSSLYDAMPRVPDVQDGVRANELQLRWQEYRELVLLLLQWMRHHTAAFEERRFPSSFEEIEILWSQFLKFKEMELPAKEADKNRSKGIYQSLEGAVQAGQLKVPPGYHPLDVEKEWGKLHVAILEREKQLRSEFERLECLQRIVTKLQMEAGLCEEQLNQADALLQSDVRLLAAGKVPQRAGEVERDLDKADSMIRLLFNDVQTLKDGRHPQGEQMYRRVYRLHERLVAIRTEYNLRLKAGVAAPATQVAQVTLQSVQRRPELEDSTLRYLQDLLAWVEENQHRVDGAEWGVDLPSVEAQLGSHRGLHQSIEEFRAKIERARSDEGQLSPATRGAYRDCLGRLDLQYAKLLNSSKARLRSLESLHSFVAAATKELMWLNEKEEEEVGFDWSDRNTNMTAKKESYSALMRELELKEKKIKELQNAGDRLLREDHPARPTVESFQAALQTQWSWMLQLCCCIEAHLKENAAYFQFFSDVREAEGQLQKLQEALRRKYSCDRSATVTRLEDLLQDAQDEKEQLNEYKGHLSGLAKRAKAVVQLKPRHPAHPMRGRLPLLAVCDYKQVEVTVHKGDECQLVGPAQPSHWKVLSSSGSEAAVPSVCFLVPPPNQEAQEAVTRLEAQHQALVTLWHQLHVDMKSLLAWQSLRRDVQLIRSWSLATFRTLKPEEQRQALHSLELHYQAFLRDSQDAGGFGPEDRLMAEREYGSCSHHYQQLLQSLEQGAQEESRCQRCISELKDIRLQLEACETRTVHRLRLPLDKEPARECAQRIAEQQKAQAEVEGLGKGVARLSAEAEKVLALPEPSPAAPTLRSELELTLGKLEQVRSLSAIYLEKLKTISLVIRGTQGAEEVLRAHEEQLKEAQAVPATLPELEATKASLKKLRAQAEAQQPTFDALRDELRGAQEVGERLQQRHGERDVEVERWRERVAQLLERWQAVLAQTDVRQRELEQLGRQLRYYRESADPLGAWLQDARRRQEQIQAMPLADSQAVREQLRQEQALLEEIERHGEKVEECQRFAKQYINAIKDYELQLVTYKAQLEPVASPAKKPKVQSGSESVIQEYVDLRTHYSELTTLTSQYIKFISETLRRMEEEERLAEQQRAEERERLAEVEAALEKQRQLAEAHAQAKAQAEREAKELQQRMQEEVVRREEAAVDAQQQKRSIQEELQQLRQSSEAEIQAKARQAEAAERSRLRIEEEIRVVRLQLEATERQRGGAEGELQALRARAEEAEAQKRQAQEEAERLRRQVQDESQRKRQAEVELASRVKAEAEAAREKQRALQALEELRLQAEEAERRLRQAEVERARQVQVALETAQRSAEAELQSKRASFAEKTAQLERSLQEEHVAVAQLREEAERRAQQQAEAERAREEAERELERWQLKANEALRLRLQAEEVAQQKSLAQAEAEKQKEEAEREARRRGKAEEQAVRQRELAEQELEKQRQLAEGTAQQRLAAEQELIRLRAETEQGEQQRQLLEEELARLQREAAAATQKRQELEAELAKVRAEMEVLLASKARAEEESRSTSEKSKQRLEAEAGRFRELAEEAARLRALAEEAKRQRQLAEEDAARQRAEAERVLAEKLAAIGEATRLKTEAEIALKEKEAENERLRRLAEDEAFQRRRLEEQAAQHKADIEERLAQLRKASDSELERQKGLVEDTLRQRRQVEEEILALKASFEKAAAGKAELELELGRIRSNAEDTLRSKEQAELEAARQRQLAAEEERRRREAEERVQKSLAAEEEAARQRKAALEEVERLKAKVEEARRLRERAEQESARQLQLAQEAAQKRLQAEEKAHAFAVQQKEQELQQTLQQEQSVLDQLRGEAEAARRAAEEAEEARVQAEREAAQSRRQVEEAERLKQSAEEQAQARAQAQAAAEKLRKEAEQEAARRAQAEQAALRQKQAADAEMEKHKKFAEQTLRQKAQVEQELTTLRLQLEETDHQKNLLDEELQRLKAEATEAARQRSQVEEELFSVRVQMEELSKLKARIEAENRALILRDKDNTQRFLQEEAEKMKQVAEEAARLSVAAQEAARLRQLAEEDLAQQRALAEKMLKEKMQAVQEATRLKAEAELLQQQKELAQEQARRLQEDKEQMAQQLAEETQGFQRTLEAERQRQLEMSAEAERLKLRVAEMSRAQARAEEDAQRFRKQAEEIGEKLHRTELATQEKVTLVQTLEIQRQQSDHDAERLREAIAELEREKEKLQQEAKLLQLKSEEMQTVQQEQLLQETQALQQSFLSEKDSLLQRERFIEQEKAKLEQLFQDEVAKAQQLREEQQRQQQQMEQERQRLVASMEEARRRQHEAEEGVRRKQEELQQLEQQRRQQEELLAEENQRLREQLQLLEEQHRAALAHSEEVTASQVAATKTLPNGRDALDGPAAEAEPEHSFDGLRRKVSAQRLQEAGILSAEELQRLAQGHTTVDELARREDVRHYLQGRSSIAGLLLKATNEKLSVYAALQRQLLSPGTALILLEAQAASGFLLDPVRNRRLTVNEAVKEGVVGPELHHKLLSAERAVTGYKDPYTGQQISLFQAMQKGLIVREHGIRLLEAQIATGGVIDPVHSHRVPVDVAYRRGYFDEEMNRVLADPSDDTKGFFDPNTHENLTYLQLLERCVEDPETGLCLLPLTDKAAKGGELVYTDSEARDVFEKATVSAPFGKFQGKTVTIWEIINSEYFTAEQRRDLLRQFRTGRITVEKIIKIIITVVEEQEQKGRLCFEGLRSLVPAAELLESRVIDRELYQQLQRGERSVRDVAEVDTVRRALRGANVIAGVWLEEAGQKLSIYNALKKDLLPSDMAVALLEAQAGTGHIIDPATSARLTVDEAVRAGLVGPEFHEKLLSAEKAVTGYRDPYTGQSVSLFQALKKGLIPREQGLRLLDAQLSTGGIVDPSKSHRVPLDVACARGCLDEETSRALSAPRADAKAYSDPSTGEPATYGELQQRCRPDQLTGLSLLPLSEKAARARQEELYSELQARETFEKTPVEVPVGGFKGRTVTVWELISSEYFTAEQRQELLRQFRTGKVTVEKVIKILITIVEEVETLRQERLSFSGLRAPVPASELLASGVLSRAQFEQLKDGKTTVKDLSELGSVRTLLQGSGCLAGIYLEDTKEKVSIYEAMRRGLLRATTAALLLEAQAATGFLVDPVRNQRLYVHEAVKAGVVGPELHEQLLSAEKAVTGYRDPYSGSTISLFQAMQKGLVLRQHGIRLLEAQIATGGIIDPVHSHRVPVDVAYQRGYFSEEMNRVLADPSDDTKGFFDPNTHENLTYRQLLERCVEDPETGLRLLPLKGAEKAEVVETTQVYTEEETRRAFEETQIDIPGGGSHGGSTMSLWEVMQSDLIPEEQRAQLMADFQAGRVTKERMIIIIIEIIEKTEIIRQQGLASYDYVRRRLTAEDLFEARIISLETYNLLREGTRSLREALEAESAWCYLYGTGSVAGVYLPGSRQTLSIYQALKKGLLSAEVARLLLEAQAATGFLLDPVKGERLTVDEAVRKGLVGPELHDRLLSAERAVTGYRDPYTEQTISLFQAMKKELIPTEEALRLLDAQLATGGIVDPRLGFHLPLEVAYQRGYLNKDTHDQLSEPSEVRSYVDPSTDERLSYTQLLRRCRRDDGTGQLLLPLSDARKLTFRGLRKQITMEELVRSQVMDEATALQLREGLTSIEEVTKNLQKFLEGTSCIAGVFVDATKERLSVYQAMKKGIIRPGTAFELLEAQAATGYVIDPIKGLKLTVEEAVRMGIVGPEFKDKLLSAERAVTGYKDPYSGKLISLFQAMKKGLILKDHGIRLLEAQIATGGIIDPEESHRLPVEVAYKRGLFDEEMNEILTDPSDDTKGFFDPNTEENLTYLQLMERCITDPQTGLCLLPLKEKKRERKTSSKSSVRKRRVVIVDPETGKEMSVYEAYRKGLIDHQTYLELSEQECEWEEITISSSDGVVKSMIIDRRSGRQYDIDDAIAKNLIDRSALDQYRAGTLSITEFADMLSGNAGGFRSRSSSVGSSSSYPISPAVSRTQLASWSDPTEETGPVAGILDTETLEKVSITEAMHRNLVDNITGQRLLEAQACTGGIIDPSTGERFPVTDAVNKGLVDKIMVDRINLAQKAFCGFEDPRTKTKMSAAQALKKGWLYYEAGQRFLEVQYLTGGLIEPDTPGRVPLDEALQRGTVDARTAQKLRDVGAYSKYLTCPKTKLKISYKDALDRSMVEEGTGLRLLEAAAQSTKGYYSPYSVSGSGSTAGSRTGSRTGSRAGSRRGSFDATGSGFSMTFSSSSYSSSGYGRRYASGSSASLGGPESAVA
UniProt Q16181, sequence (Q16181 whole entry): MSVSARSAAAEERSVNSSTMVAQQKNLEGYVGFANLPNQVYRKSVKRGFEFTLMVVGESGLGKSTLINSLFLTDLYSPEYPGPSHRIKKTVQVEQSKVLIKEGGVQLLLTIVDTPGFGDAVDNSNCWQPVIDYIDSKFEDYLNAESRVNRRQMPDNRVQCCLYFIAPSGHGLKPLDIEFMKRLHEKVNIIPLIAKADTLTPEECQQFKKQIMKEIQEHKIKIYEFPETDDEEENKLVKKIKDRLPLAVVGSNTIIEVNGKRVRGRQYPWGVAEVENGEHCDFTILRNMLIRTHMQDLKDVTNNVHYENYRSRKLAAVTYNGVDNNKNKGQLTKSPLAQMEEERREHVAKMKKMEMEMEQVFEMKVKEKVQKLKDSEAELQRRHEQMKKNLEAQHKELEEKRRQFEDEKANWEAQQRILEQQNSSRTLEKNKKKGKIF

Target | lysine labeling ratio R10:1
TFPI (lysine site: K64) (UniProt P10646) | 1.41 (active)
RPL5 (lysine site: K178) (UniProt P46777) | 4.17 (inactive)
HNRNPC (lysine site: K94) (UniProt P07910) | 3.25 (inactive)
ROBO1 (lysine site: K503) (UniProt Q9Y6N7) | 7.35 (inactive)
HNRNPA2B1 (lysine site: K173) (UniProt P22626) | 7.67 (inactive)
TFRC (lysine site: K665) (UniProt P02786) | 1.78 (active)
HSP90B1 (lysine site: K683) (UniProt P14625) | 4.36 (inactive)
UniProt O43865 (lysine site: K302) | 1.25 (active)
IMPDH2 (lysine site: K422) (UniProt P12268) | 1.55 (active)
SDC4 (lysine site: K105) (UniProt P31431) | 3.81 (inactive)
MTHFD2 (lysine site: K50) (UniProt P13995) | 3.56 (inactive)
TXN (lysine site: K96) (UniProt P10599) | 2.11 (inactive)
UniProt Q15149 (lysine site: K4584) | 0.906 (active)
HSP90AB1 (lysine site: K624) (UniProt P08238) | 7.02 (inactive)
UniProt Q16181 (lysine site: K373) | 2.37 (inactive)
IMPDH2 (lysine site: K511) (UniProt P12268) | 3.35 (inactive)
UniProt Q15149 (lysine site: K2047) | 0.91 (active)
